Reference: PubChem BioAssay AID504819 (NMMLSC, 2011)
The list shows a part of the results. Unmarked numbers belong to inactive results.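 How the source made its calls: active means compounds quenching the bead-bound labeled aptamer, with fluorescence dropping by more than 37 kMESF over the dose range; inactive means the rest.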

Assay: fluorescence quenching of FAM-labeled RNA aptamer, dose response, artefact control for GRK2 aptamer inhibitor project, biochemical, flow cytometry, cherry pick 2 (AID 504819)
Details: Streptavidin beads, active compounds read high

Row | Compound | change in fluorescence (kMESF span) [kMESF]
1 | O=C(CCS(=O)(=O)c1ccc(Br)cc1)NCCc1ccc(Cl)cc1 | 2.5
2 | COc1ccc(Cl)cc1NC(=O)CCS(=O)(=O)c1ccc(Br)cc1 | 1.4
